The source of these data is PubChem BioAssay.

A number with no mark means an inactive call. Inconclusive results are not listed. Active and inactive are the calls of the source.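 Rule for the calls, unless noted: active = cell viability at or below a set limit in both duplicate runs, the limit being the all-compound median minus 4 SD (cut at about 23% in these data, passing the limit was not always enough); inconclusive = no clear call, values can overlap the other calls; inactive = the rest.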

The first experiment is described as follows: viability gain of MRP-1-high H69AR cells under doxorubicin, pilot screen, MRP-1 activator project, CellTiter-Glo, duplicate (AID 807;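 active = viability increase at or above a cutoff of the median across tested compounds plus 3 SD, cut at about 8.5% in these data, passing the limit was not always enough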;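 note: compound pretreatment 18-22 h then 72 h combined with doxorubicin; 0% = doxorubicin alone and 100% = vehicle without doxorubicin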). As to conditions: H69AR viability with doxorubicin, CellTiter-Glo luminescence; at 10 µM; stronger effect = higher value.
With `CCOc1ccc(OCC)c(Nc2cc(C)nc3nc(C)nn23)c1`, the viability increase is -6.5%.

Turning to `O=C(Cn1cc2c(n1)CCCC2)NCCCN1CCN(C2CCCCC2)CC1`, the viability increase was -0.74%.

For `Cc1ccc(CN2CCN(CC(=O)N3CCC(C(N)=O)CC3)C2=O)cc1`, the viability increase is -0.17%.

With `O=C(c1ccc(CS(=O)(=O)c2ccc(Br)cc2)o1)N1CCN(C2CCCCC2)CC1`, the viability increase was -3.78%.

With `CCN(CC)C(=O)CCCOc1ccc(Cl)cc1Cl`, the viability increase is 0.07%.

Regarding `O=C(O)c1ccc(NS(=O)(=O)c2cc(Cl)ccc2Cl)cc1`, the viability increase was -2.13%.

For `S=c1[nH]nc(CSc2nc3ccccc3s2)o1`, the viability increase is -4.34%.

Turning to `CCn1c(=O)cc(OCC(=O)N2CCc3ccccc32)c2ccccc21`, the viability increase is -3.92%.

Turning to `COC(=O)c1c(C)nn(-c2ccccc2)c1N`, the viability increase was -1.39%.

For the molecule `Fc1ccc(CN2CCCCCCC2)cc1F`, the viability increase is -3.13%.

Consider `COc1ccccc1NC(=O)C1CCCN(S(=O)(=O)c2cnc[nH]2)C1` (stereo not given), for which the viability increase was -0.26%.

`O=C(/C=N/O)Nc1ccccc1C(=O)O`: the viability increase was -2.95%.

For the molecule `O=C(NC(C(=O)c1ccccc1)N1CCOCC1)c1ccccc1` (stereo not given), the viability increase was -2.37%.

Consider `COc1ccc(S(=O)(=O)N2CCN(C)CC2)c2ccccc12`, for which the viability increase is -3.62%.

`CCOc1cccc(NC(=O)Cc2cccs2)c1`: the viability increase was -1.86%.

As to `CCSc1nnc2c(n1)OC1(CCCC1)Nc1ccccc1-2`, the viability increase is -0.51%.

Turning to `COc1ccc2c(c1)OC1(C)CC2C(C(=O)c2ccccc2OC)C(=O)N1` (stereo not given), the viability increase was -4.56%.

With `O=C(NC1CCCCCC1)C1CCCN1S(=O)(=O)c1cccc2cccnc12` (stereo not given), the viability increase is -0.87%.

`O=C(COc1ccccc1)NCc1nnc(SCC(=O)Nc2nccs2)n1-c1ccccc1`: the viability increase was -1.46%.

In the case of `O=C(NCCc1csc(-c2ccccc2)n1)c1cccs1`, the viability increase is 2.21%.

For `COc1ccc(C2(C(=O)NCCCN(C)C)CCOCC2)cc1`, the viability increase was -0.22%.

With `COc1ccc(OCc2nnc(SCC(=O)O)n2N)cc1`, the viability increase was 1.25%.

`Cc1cccc(N2CC(c3nc4ccccc4n3C)CC2=O)c1C` (stereo not given): the viability increase was -3.04%.

Regarding `CN(C)S(=O)(=O)c1ccc(C(=O)Nc2ccc(F)cc2F)cc1`, the viability increase was 1.08%.

In the case of `CC(=O)CCc1c(C)[nH]c2ccc(NC(C)=O)cc2c1=O`, the viability increase is -0.95%.

Take `CC(C)C(NC(=O)CN1C(=O)c2ccccc2S1(=O)=O)C(C)C`: the viability increase is -2.05%.

For `CC12CCC(C(=O)Nc3ccc4c(c3)OCCO4)(OC1=O)C2(C)C` (stereo not given), the viability increase was -0.01%.

Turning to `[O-]/[N+](=C\c1ccc(OC(F)F)cc1)c1ccccc1`, the viability increase was -5.13%.

For the molecule `COc1ccccc1NC(=O)C1=C(C)Nc2nnnn2C1c1cccc(C)c1` (stereo not given), the viability increase was -5.73%.

With `CCOCCn1c(SCC(=O)OCc2ccccc2)nc2c1c(=O)[nH]c(=O)n2C`, the viability increase was -0.57%.

As to `O=C(NCCCN1CCOCC1)c1ccco1`, the viability increase was -0.94%.

`Cc1cccc(NC(=O)c2ccc(S(=O)(=O)N(C)C)cc2)c1`: the viability increase was -3.61%.

For the molecule `Cc1cc(=S)n(-c2ccccc2)n1C`, the viability increase is -0.34%.

`O=C(O)C1C2C=CC3(CN(C/C=C/c4ccccc4)C(=O)C13)O2` (stereo not given): the viability increase is -2.86%.

Regarding `COc1ccc(OC)c(NC(=O)Cn2cnc3c(cnn3-c3ccccc3)c2=O)c1`, the viability increase is -0.9%.

In the case of `Cc1cc(C)n2nc(S(=O)(=O)N(CC(C)C)CC(C)C)nc2n1`, the viability increase was -1.13%.

In the case of `Cc1cccc(N2CCN(c3nc4ccc(Cl)cc4n4cnnc34)CC2)c1C`, the viability increase is -8.78%.

For `O=C(O)c1cccc(-n2cnnn2)c1`, the viability increase is 0.82%.

For `CN(C)CCCNc1ncnc2c1cnn2-c1ccccc1`, the viability increase is 2.9%.

As to `O=C(Nc1nc(-c2ccccc2)cs1)c1cccs1`, the viability increase was -1.21%.

A short description of the next experiment: growth suppression of beta-catenin knockout HCT116, pilot screen, human colon tumor cells (AID 823).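 Note: 0% = wells killed by 20 µM Hyamine and 100% = untreated DMSO cell wells.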 As to conditions: CellTiter-Glo, 60 h, at 10 µM, stronger effect = lower value.
On to `CCOc1ccc(OCC)c(Nc2cc(C)nc3nc(C)nn23)c1`, for which the viability is 53.1%.

In the case of `O=C(Cn1cc2c(n1)CCCC2)NCCCN1CCN(C2CCCCC2)CC1`, the viability was 101%.

As for `Cc1ccc(CN2CCN(CC(=O)N3CCC(C(N)=O)CC3)C2=O)cc1`, the viability was 105%.

Consider `O=C(c1ccc(CS(=O)(=O)c2ccc(Br)cc2)o1)N1CCN(C2CCCCC2)CC1`, for which the viability is 112%.

Regarding `CCN(CC)C(=O)CCCOc1ccc(Cl)cc1Cl`, the viability is 76.7%.

As to `O=C(O)c1ccc(NS(=O)(=O)c2cc(Cl)ccc2Cl)cc1`, the viability is 97.8%.

As to `S=c1[nH]nc(CSc2nc3ccccc3s2)o1`, the viability is 93.8%.

For the molecule `CCn1c(=O)cc(OCC(=O)N2CCc3ccccc32)c2ccccc21`, the viability is 96.1%.

As to `COC(=O)c1c(C)nn(-c2ccccc2)c1N`, the viability was 108%.

Take `Fc1ccc(CN2CCCCCCC2)cc1F`: the viability is 92.2%.

For the molecule `COc1ccccc1NC(=O)C1CCCN(S(=O)(=O)c2cnc[nH]2)C1` (stereo not given), the viability was 97%.

For `O=C(/C=N/O)Nc1ccccc1C(=O)O`, the viability was 97.1%.

Consider `O=C(NC(C(=O)c1ccccc1)N1CCOCC1)c1ccccc1` (stereo not given), for which the viability is 99.3%.

As to `COc1ccc(S(=O)(=O)N2CCN(C)CC2)c2ccccc12`, the viability is 102%.

With `CCOc1cccc(NC(=O)Cc2cccs2)c1`, the viability is 94.1%.

Consider `CCSc1nnc2c(n1)OC1(CCCC1)Nc1ccccc1-2`, for which the viability is 97.3%.

As to `COc1ccc2c(c1)OC1(C)CC2C(C(=O)c2ccccc2OC)C(=O)N1` (stereo not given), the viability is 80.4%.

As for `O=C(NC1CCCCCC1)C1CCCN1S(=O)(=O)c1cccc2cccnc12` (stereo not given), the viability was 90.9%.

Turning to `O=C(COc1ccccc1)NCc1nnc(SCC(=O)Nc2nccs2)n1-c1ccccc1`, the viability is 101%.

`O=C(NCCc1csc(-c2ccccc2)n1)c1cccs1`: the viability is 93.7%.

`COc1ccc(C2(C(=O)NCCCN(C)C)CCOCC2)cc1`: the viability is 98.3%.

On to `COc1ccc(OCc2nnc(SCC(=O)O)n2N)cc1`, for which the viability was 106%.

`Cc1cccc(N2CC(c3nc4ccccc4n3C)CC2=O)c1C` (stereo not given): the viability is 104%.

Consider `CN(C)S(=O)(=O)c1ccc(C(=O)Nc2ccc(F)cc2F)cc1`, for which the viability was 95.5%.

As to `CC(=O)CCc1c(C)[nH]c2ccc(NC(C)=O)cc2c1=O`, the viability was 100%.

Regarding `CC(C)C(NC(=O)CN1C(=O)c2ccccc2S1(=O)=O)C(C)C`, the viability was 98.8%.

`CC12CCC(C(=O)Nc3ccc4c(c3)OCCO4)(OC1=O)C2(C)C` (stereo not given): the viability was 93.7%.

On to `[O-]/[N+](=C\c1ccc(OC(F)F)cc1)c1ccccc1`, for which the viability was 88.1%.

Turning to `COc1ccccc1NC(=O)C1=C(C)Nc2nnnn2C1c1cccc(C)c1` (stereo not given), the viability is 82.3%.

As for `CCOCCn1c(SCC(=O)OCc2ccccc2)nc2c1c(=O)[nH]c(=O)n2C`, the viability is 104%.

Regarding `O=C(NCCCN1CCOCC1)c1ccco1`, the viability was 98.8%.

On to `Cc1cccc(NC(=O)c2ccc(S(=O)(=O)N(C)C)cc2)c1`, for which the viability was 106%.

For the molecule `Cc1cc(=S)n(-c2ccccc2)n1C`, the viability is 102%.

`O=C(O)C1C2C=CC3(CN(C/C=C/c4ccccc4)C(=O)C13)O2` (stereo not given): the viability is 94%.

As to `COc1ccc(OC)c(NC(=O)Cn2cnc3c(cnn3-c3ccccc3)c2=O)c1`, the viability was 98%.

`Cc1cc(C)n2nc(S(=O)(=O)N(CC(C)C)CC(C)C)nc2n1`: the viability is 104%.

For `Cc1cccc(N2CCN(c3nc4ccc(Cl)cc4n4cnnc34)CC2)c1C`, the viability is 2.03% (active).

`O=C(O)c1cccc(-n2cnnn2)c1`: the viability was 104%.

Take `CN(C)CCCNc1ncnc2c1cnn2-c1ccccc1`: the viability was 94.3%.

Turning to `O=C(Nc1nc(-c2ccccc2)cs1)c1cccs1`, the viability is 66.3%.
